Inconclusive results are not listed. Calls of active or inactive are those of the source. Calls follow the shape of the dose curve; as a rule, active = well fitted activation curve with a large enough effect; inconclusive = small, poorly fitted or top-dose-only effect; inactive = no such curve, though single readings can be large or run the other way.
target: Cellular tumor antigen p53 (Homo sapiens) (UniProt P04637); experiment: Primary qHTS for small molecule compounds that upregulate eGFP-tagged delta133p53alpha (in N-terminal) cells. (AID 2060322); settings: NCI-H358 eGFP-delta133p53alpha fluorescence, 24 h; activation: stronger effect = higher value;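 also: series mostly up to about 56 µM; 0% = DMSO vehicle and 100% = reference activator; nearly all actives have a fitted effect of over 75% in size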
Sequence (P04637 whole entry, looked up): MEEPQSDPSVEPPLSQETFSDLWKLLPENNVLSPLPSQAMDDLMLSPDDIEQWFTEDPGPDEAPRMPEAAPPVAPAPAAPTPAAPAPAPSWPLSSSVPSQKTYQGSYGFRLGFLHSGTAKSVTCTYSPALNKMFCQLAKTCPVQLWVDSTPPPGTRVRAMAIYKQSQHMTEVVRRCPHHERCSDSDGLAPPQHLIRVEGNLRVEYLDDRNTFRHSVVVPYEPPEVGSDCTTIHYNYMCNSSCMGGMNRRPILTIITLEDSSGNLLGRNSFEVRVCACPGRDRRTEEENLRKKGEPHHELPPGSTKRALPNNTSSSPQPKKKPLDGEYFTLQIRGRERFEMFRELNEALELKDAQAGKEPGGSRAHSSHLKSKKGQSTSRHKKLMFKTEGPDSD
Procedure, shortened: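 NCI-H358 cells pre-induced 24 h with 10 ng/ml doxycycline to express N-terminal eGFP-delta133p53alpha, then dosed 24 h at 37C without doxycycline; fixed, Hoechst-stained, GFP intensity by laser scanning cytometry, normalized to DMSO (0%) and 57.5 uM 5-azacytidine (100%).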

Question: For `OCC(O)C(O)C(O)CO` (centres undefined), which activation is on record?
Answer: 28.5% (inactive)

Question: With `CN(C)[C@@H](CCOc1cccc2ccccc12)c1ccccc1` as the molecule, how does the activation read?
Answer: 8.7% (inactive)

Question: Which activation does the source give for `c1ccc2c(c1)CCc1ccccc1N2` here?
Answer: 10.7% (inactive)

Question: Which activation does the source give for `C#C[C@]1(O)CC[C@@H]2[C@@H]3CCc4cc(O)ccc4[C@H]3CC[C@@]21C` here?
Answer: 18.7% (inactive)
